Where “and” joins values, the source holds several entries; their conditions need not be identical. Equal values may be shown once. Results filed as inconclusive are left out. A number with no mark means an inactive call. Calls of active or inactive are those of the source. The call rests on the fitted dose curve; in most records, active means well fitted curve in the direction sought with a large enough effect; inconclusive means small, poorly fitted or top-dose-only effect, or another doubt; inactive means no such curve, though single readings can be large; an effect the other way counts as inactive or inconclusive.
System: Zika virus NS2B-NS3 protease
Assay: Primary screen GU AMC qHTS for Zika virus inhibitors (AID 1347154); further: nearly all actives have a fitted effect of over 70% in size; further: potency means the concentration at half of the fitted maximal effect;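 on activity change, negative = inhibition: 0% = no-inhibitor control and -100% = no-enzyme control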
Conditions: Zika NS2B-NS3 unlinked protease, AMC fluorogenic substrate; series mostly up to 54.1 µM; activity change, negative = inhibition: at the top concentration
Outline: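 Unlinked Zika NS2B hydrophilic domain/NS3 protease domain noncovalent complex (25 nM final) in 10 mM Tris-HCl pH 8.0, 0.01% Tween 20, with AMC peptide substrate. Fluorescence (ex 340, em 450 nm) change over 15 min, room temperature; percent inhibition fitted to 4-parameter Hill equation.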

| SMILES | activity change, negative = inhibition | Potency |
| --- | --- | --- |
| CCCn1c(=O)c2c(ncn2C)n(CCC)c1=O | 2.09% | – |
| NC(N)=NC(N)=Nc1cccc(Cl)c1 | – | inactive |
| Cc1cccc(C(=O)NCN2CCN(c3ccccc3C#N)CC2)c1 | -1.83% | – |
| CCc1ccc2c(-c3cccc(Cl)c3)nc(=O)n(CC)c2n1 | 12.4% | – |
| CN1CCc2cc(Cl)c(O)cc2[C@@H](c2ccccc2)C1 | – | inactive |
| CC1=C(/C=C/C(C)=C/C=C/C(C)=C\C(=O)O)C(C)(C)CCC1 | – | inactive |
| CNCCNS(=O)(=O)c1cccc2cnccc12 | 11.8% | – |
| N=C(N)SCCc1cnc[nH]1 | – | inactive |
| CC1CCN(CC[C@H]2CCCN2S(=O)(=O)c2cccc(O)c2)CC1 | 2.22% | – |
| CC(=O)N[C@@H](Cc1c[nH]c2ccccc12)C(=O)OCc1cc(C(F)(F)F)cc(C(F)(F)F)c1 | -3.99% | – |
| CC(/C=C/c1cccc(Oc2ccc(F)cc2)c1)N(O)C(N)=O (stereo not given) | 12.6% [at 104 µM] | – |
| CCCCCCCCCCCCCCCCCCOC[C@H](COP(=O)([O-])OCC[N+](C)(C)C)OC | 2.23% [at 6.83 µM] | – |
| CC(C)(C)NCC(O)COc1cccc2[nH]c(=O)[nH]c12 (stereo not given) | 12.5% | – |
| CCn1c(=O)[nH]c2cc(Cl)c(Cl)cc21 | -3.73% | – |
| NCCNS(=O)(=O)c1cccc2c(Cl)cccc12 | 4.54% | – |
| Cn1c(=O)c2[nH]c(-c3ccc(S(=O)(=O)O)cc3)nc2n(C)c1=O | – | 5.32 µM (active) |

| SMILES | activity change, negative = inhibition | Potency |
| --- | --- | --- |
| CCN(CC)CCCCCCCCOC(=O)c1cc(OC)c(OC)c(OC)c1 | – | inactive |
| O=C(O)c1cccnc1C(=O)O | 2.29% | – |
| CC[N+](CC)(CC)CC(=O)Nc1c(C)cccc1C | – | inactive |
| O=S(=O)(c1cccc2c(Cl)cccc12)N1CCCNCC1 | – | inactive |
| COc1cc(CC(=O)O)ccc1O | -1.29% | – |
| O=C(O)c1ccccc1Nc1ccccc1 | – | inactive |
| NC/C=C\C(=O)O | – | inactive |
| NC(N)=NC(N)=Nc1ccccc1 | – | inactive |
| CNC(=O)c1cc2c(cn1)[nH]c1ccccc12 | – | 21.2 µM (active) and 18.9 µM (active) |
| C=CCn1c(=O)c2c(nc(-c3ccc(S(=O)(=O)O)cc3)n2C)n(C)c1=O | – | 5.32 µM (active) |
| O=c1ccn([C@@H]2O[C@H](COP(=O)(O)OP(=O)(O)O)[C@@H](O)[C@H]2O)c(=O)[nH]1 | 12.2% | – |
| CCCN(CCc1ccccc1)C1CCc2c(O)cccc2C1 (stereo not given) | -13.4% | – |
| O=C(O)C1=CCCNC1 | – | inactive |
| CCCCCC[C@@H]([C@@H](C)O)n1cnc2c(N)ncnc21 | – | inactive |
| N#Cc1cc2nc(O)c(O)nc2cc1[N+](=O)[O-] | 16.3% | – |
| CC(C)Cn1c(=O)n(C)c(=O)c2[nH]cnc21 | 0.338% | – |

System: not listed separately
Assay: ZIKV-mCherry secondary qHTS for Zika virus inhibitors (AID 1347158); further: top concentration of the series differs between compounds
Conditions: Vero cells, ZIKV-mCherry infection imaging, 48-72 h; series mostly up to 49.2 µM; activity change, negative = inhibition: at the top concentration
Outline: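 Percent infection is the share of Hoechst-identified Vero nuclei with mCherry signal above 450 RFU (3 SD over negative controls). Cells were infected with recombinant ZIKV-mCherry at MOI 1 after compound addition and imaged 48–72 h later.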

| SMILES | activity change, negative = inhibition |
| --- | --- |
| Cc1nc(N=Nc2cc(S(=O)(=O)O)c3cc([N+](=O)[O-])cc(S(=O)(=O)O)c3c2)c(COP(=O)(O)O)c(C=O)c1O | -17.9% |
| CCCc1c(OCCCOc2ccc(OCC(=O)O)cc2)ccc(C(C)=O)c1O | 71.1% [at 32.6 µM] |
| O=c1[nH]c(=S)[nH]c(-c2ccccc2)c1Cc1c(O)ccc2ccccc12 | -8.33% [at 32.6 µM] |
| O=C1NC(=O)c2cc(Nc3ccccc3)c(Nc3ccccc3)cc21 | 1120% |

System: not listed separately
Assay: Confirmatory screen NINDS Rhodamine qHTS for Zika virus inhibitors (AID 1347161); further: potency means the concentration at half of the fitted maximal effect; nearly all actives have a fitted effect of over 60% in size
Conditions: purified enzyme assay, Rhodamine110 substrate fluorescence, 15 min; series mostly up to 114 µM; activity change, negative = inhibition: at the top concentration
Outline: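 Purified NS2B-NS3 protease with the NS2B hydrophilic domain joined by a flexible linker (25 nM) in 10 mM Tris-HCl pH 8.0, 0.01% Tween 20, preincubated 15 min at RT with compound; Rhodamine110 peptide substrate 1.5 µM; fluorescence change over 15 min; 4-parameter Hill fit.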

| SMILES | Potency |
| --- | --- |
| COc1cc(/C=C(\C#N)C(=O)Nc2nnc(C(F)(F)F)s2)ccc1OCc1ccc(C(F)(F)F)cc1C(F)(F)F | 1.75 µM (active) |
| CCCc1c(OCCCOc2ccc(OCC(=O)O)cc2)ccc(C(C)=O)c1O | 3.5 µM (active) |
| O=c1[nH]c(=S)[nH]c(-c2ccccc2)c1Cc1c(O)ccc2ccccc12 | 3.49 µM (active) |

System: Zika virus NS2B-NS3 protease (linked)
Assay: 384 well plate NINDS AMC confirmatory qHTS for Zika virus inhibitors (AID 1347163);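 further: linked protease at 5 30 or 60 nM final depending on run; fluorescence of AMC released from Ac-VKTGKR-AMC peptide cleaved by the protease; top concentration of the series differs between compounds; 0% = no-inhibitor control and -100% = no-enzyme control; nearly all actives have a fitted effect of over 50% in size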
Conditions: Recombinant NS2B-NS3 protease, Ac-VKTGKR-AMC fluorescence; series mostly up to 100 µM; activity change, negative = inhibition: at the top concentration
Outline: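 Fluorescence at 355/460 nm was read after 25 minutes of cleavage of 30 microM Ac-VKTGKR-AMC at room temperature, in the dark. Before substrate addition, compounds (up to 1 mM final) sat ~15 minutes with 5, 30 or 60 nM linked protease. Signals were normalized to no-enzyme and no-inhibitor wells.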

| SMILES | Potency |
| --- | --- |
| COc1cc(/C=C(\C#N)C(=O)Nc2nnc(C(F)(F)F)s2)ccc1OCc1ccc(C(F)(F)F)cc1C(F)(F)F | inactive |

— PubChem BioAssay (NCATS)
